The list is not random: actives were taken first. Their share in the collection is about 19%.
TGFb inhibitor – blocks TGF-b signaling; Potency, µM (titrated, usually from 46.1 µM), for the others: top-dose activity, negative = inhibition, most hits filed as inhibitors; HepG2 CAGA-GFP TGF-b/SMAD3 reporter, GFP fluorescence, 18 h; TGF-beta stimulated, 500 pg/mL final; actives 1.2% (n = 410,000); further: potency means the concentration at half of the fitted maximal effect; on the % scale 0 is the no-effect control and ±100 the full control effect; nearly all actives have a fitted effect of over 65% in size
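HEPG2 CAGA-GFP reporter cells (1000/well, DMEM with 1% FBS) received compounds, then recombinant TGF-beta at 500 pg/mL final for 18 hours at 37 degrees C. Per-cell GFP summed per well was normalised to unstimulated and stimulated DMSO controls before curve fitting.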
HepG2 tox – counter-screen for TGF-b inhibitors: cytotoxicity in HepG2 cells; HepG2 CAGA-GFP viability, ATP luminescence, 18 h; Potency, µM (doses to about 46.1 µM), for inactives: at the highest dose activity change, negative = cytotoxicity, most hits filed as cytotoxic; actives 0.76% (n = 410,000); AID 588856; further: potency means the concentration at half of the fitted maximal effect
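HepG2 CAGA-GFP cells (1000/well, DMEM with 1% FBS) received compound, then TGF-beta at 500 pg/mL final, and were incubated 18 hours at 37 degrees C. Viability was read by CellTiter-Glo luminescence. Media-only wells were set as complete cell-killing and DMSO as no toxicity.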
DT40 TDP1 CPT – growth inhibition of DT40 Tdp1-/-;hTDP1 cells with camptothecin (screen for TDP1 inhibitors). Potency, µM (titrated, usually from 46.2 µM), for inactives: top-dose activity change, negative = growth inhibition, actives largely listed as inhibitors. chicken DT40 Tdp1-/-;hTDP1 cells + 20 nM CPT, ATP luminescence, 48 h. actives 12% (n = 420,000); further: potency means the concentration at half of the fitted maximal effect; on the % scale 0 is the no-effect control and ±100 the full control effect; nearly all actives have a fitted effect of over 55% in size
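Cell growth measured by CellTiter-Glo luminescence after a minimum 48 h, 37 C compound exposure with 20 nM CPT in Tdp1-knockout DT40 cells stably expressing hTDP1, seeded 400/well; qHTS titration format.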
TDP1 block – blocks human tyrosyl-DNA phosphodiesterase 1; AID 485290; Potency, µM (titrated, usually from 130 µM), without a hit: at the top dose activity change, negative = inhibition, hits mostly inhibitors; actives 0.28% (n = 350,000); Q9NUW8; recombinant TDP1, AlphaScreen DNA substrate cleavage; further: potency means the concentration at half of the fitted maximal effect; on the % scale 0 is the no-effect control and ±100 the full control effect; nearly all actives have a fitted effect of over 40% in size
Target sequence (Q9NUW8 whole entry, looked up): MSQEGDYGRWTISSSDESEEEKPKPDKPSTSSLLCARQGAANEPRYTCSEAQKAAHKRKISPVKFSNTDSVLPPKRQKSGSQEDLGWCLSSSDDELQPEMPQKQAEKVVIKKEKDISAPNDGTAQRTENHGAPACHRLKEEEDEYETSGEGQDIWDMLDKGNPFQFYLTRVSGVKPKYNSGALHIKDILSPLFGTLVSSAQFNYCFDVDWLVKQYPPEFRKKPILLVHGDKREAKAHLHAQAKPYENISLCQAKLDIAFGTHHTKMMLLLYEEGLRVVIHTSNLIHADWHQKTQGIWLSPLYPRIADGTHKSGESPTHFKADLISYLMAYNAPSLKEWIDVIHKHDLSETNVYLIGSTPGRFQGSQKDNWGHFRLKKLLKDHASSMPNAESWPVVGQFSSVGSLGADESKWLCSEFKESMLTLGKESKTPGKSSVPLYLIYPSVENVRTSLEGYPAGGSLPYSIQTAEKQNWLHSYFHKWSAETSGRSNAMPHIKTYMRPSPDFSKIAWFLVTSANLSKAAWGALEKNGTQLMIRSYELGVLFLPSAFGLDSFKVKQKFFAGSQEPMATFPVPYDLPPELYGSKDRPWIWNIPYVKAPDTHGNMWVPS
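E. coli-derived human Tdp1, 1 nM final. Cpd preinc 15 min RT; substrate 15 nM final, 5 min RT; AS bead mix 10 ug/ml final, 10 min RT. Signal loss = tyrosine-FITC cleavage. No-enzyme wells = max signal.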
DT40 TDP1 no CPT – qHTS for Inhibitors of human tyrosyl-DNA phosphodiesterase 1 (TDP1): qHTS in cells in absence of CPT. actives 15% (n = 420,000). DT40 Tdp1-/- hTDP1 cells, no CPT, ATP luminescence, 48 h. Potency, µM (doses to about 46.2 µM), inactives show at the highest dose activity change, negative = growth inhibition, most hits filed as inhibitors; further: potency means the concentration at half of the fitted maximal effect; on the % scale 0 is the no-effect control and ±100 the full control effect; nearly all actives have a fitted effect of over 55% in size
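Growth of hTDP1-complemented DT40 Tdp1-knockout cells is measured by ATP luminescence after at least 48 hr compound exposure at 37 °C, with DMSO substituting for the 20 nM CPT used in the parallel screen.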
IL-1B inflam inh – blocks inflammasome-driven IL-1 beta release. THP-1 LPS/ATP IL-1B secretion, AlphaLISA, 16 h; hits give low values. activity change, % at 57.5 µM. actives 4.7% (n = 360,000). AID 743279; in the data active means activity change below about -50%; inconclusive means mostly about -30% to -49%; further: on the % scale 0 is the no-effect control and ±100 the full control effect
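Secreted IL-1B measured by AlphaLISA bead assay after 16 h compound exposure of THP-1 cells; compounds (final up to 57.5 uM) added 1 h before LPS (250 ng/mL) and ATP (1.25 mM) stimulation; lower signal means less secretion.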
* hit, by the source's call; i = inactive; ? = inconclusive; . = not tested or not shown. Unless noted, the call rests on the fitted dose curve; in most records, active means well fitted curve in the direction sought with a large enough effect; inconclusive means small, poorly fitted or top-dose-only effect, or another doubt; inactive means no such curve, though single readings can be large; an effect the other way counts as inactive or inconclusive.

SMILES	TGFb inhibitor	HepG2 tox	DT40 TDP1 CPT	TDP1 block	DT40 TDP1 no CPT	IL-1B inflam inh
COc1ccc(C(=O)NC(=S)Nc2cccc(Cl)c2N2CCOCC2)cc1[N+](=O)[O-]	-0.5%	-9.7%	?	0.0%	?	10.5
O=C(NC1CCS(=O)(=O)C1)c1ccc(N2CCCCC2)c([N+](=O)[O-])c1 (centres undefined)	-2.8%	-6.5%	-9.0%	-3.3%	-22.4%	i
Cc1ccc(NC(=O)CSc2nnc(-c3ccccc3)n2C)cc1	-6.5%	2.2%	-1.1%	.	-19.6%	.
COc1ccc(-c2cc(C)no2)cc1S(=O)(=O)NC(C)C	-22.0%	-23.0%	-6.3%	-2.6%	-4.5%	.
CC1(C)NC(C(=O)O)Cc2c1[nH]c1ccccc21 (centres undefined)	19.0%	-32.2%	14.1%	2.5%	2.2%	0.8
CCOC(=O)[C@]12CCC=C1N(Cc1ccc3c(c1)OCO3)C(=O)[C@H](CC(=O)NCC1CCCCC1)C2	.	.	?	.	?	0.0
Cc1ccc(OCC(=O)NNC(=O)CCc2ccccc2)cc1	20.1%	-3.4%	-14.0%	1.0%	-1.9%	1.2
O=C(c1ccc(F)cc1)C1CCN(C(=O)c2ccccc2)CC1	5.5%	0.8%	-1.4%	.	?	?
O=C(NCc1ccc(F)cc1)c1cc(C2CCCCN2C(=O)c2ccccc2)on1 (centres undefined)	-0.8%	-7.1%	?	.	?	-1.7
CC(=O)c1cccc(S(=O)(=O)N2CCN(c3nc4cc(C)cc(C)c4cc3C#N)CC2)c1	?	5.5%	14.6µM*	3.9%	?	-24.5
COc1cc(/C=C(\NC(=O)c2ccccc2)C(=O)NC(C(=O)O)c2ccccc2)cc(OC)c1OC (centres undefined)	12.3%	9.6%	-2.6%	.	1.2%	12.5
O=C(c1ccc2c(c1)N(Cc1ccccc1F)C(=O)c1ccccc1S2=O)N1CCN(c2ccccc2)CC1 (centres undefined)	-33.9%	-14.8%	23.1µM*	5.8%	16.4µM*	.
c1ccc(-c2cc(-c3ccncc3)nc3ccc4ccccc4c23)cc1	4.7%	-15.5%	?	2.7%	?	-25.1
CCOC(=O)c1cccc(NC(=O)CCCn2c(C)c3cnn(-c4ccccc4)c(=O)c3c2C)c1	?	-39.9%	18.4µM*	12.7%	16.4µM*	.
CC(C)(C)N(Cc1ccccc1)C(=O)COC(=O)C1CCN(c2ccc(C(F)(F)F)cn2)CC1	?	-17.4%	?	-6.2%	14.6µM*	1.8
CCc1ccc(NC(=O)CSc2nc3nccnc3c(=O)n2CCc2c[nH]c3ccccc23)cc1	-20.9%	-0.5%	8.2µM*	3.9%	4.11µM*	.
Cc1ccc(S(=O)(=O)NCCC(=O)Nc2ccc(C)cc2C(=O)c2ccccc2)cc1	?	-18.5%	?	7.9%	20.6µM*	-9.2
Cc1ccc(C(=O)Nc2nnc(SCc3cc(=O)c4c(C)ccc(C)c4[nH]3)s2)cc1	?	-11.1%	18.4µM*	5.4%	10.3µM*	.
O=C(Nc1ccncc1)c1sc2ccccc2c1Cl	-30.4%	-28.2%	?	5.3%	18.4µM*	-55.4*
CC(Oc1ccccc1)C(=O)NNC(=O)c1ccccn1 (centres undefined)	?	-14.9%	10.3µM*	8.1%	7.31µM*	36.4
CC(C(=O)O)c1ccc2c(c1)CC(=O)c1ccccc1S2 (centres undefined)	.	.	-1.9%	.	-10.6%	.
C=CCNC(=S)N/N=C(\C)c1cccc(OC)c1	-27.5%	-16.1%	1.16µM*	0.0%	2.06µM*	-77.2*
COc1ccc2c(Cl)c(-c3nnc(SCC(=O)c4ccccc4)n3C)sc2c1	-14.1%	-19.3%	?	89.1µM*	?	?
C[C@@]12CCC3c4ccc(OS(=O)(=O)O)cc4CCC3C1CCC2O (some centres undefined)	.	.	0.8%	3.6%	-2.8%	.
Cc1ccc(-n2ncc3c(NC4CCCCC4)ncnc32)cc1Cl	15.1%	-5.6%	20.6µM*	7.8%	16.4µM*	.
SMILES	TGFb inhibitor	HepG2 tox	DT40 TDP1 CPT	TDP1 block	DT40 TDP1 no CPT	IL-1B inflam inh
CCn1c(C)nc([N+](=O)[O-])c1Sc1ccc(F)cc1	0.4%	-9.6%	?	5.3%	16.4µM*	?
COc1ccc(CNC(=O)CCn2ccc3cc(S(=O)(=O)N4CCCC4)ccc32)cc1	3.2%	-0.8%	-10.1%	-13.3%	0.2%	-0.4
CCn1cc(C(=O)NCCCO)c(=O)c2cc(F)c(N3CCN(C)CC3)cc21	-9.9%	3.9%	-27.9%	.	-19.9%	2.6
CC(O)[C@H]1CC[C@H]2[C@@H]3CC[C@@H]4C[C@@H](O)CC[C@]4(C)[C@H]3CC[C@]12C (some centres undefined)	.	.	-1.2%	.	-8.7%	.
OC(COC(c1ccc(Cl)cc1)c1ccc(Cl)cc1)CN1CCN(c2ccccn2)CC1 (centres undefined)	?	14.1µM*	?	8.3%	16.4µM*	-83.7*
CCOc1ccc(CNC(=O)C2CCCN(c3nc4c(C)cc(C)cc4s3)C2)cc1 (centres undefined)	-4.3%	-8.3%	18.4µM*	-1.0%	?	.
Cc1ccc(-n2nnnc2SCC(=O)c2cc(C)n(-c3cc(C)on3)c2C)cc1	-33.7%	-34.5%	11.6µM*	-2.2%	14.6µM*	11.6
CCOC(=O)C1=C(CN2CC(C)CC(C)C2)NC(=O)NC1c1ccc2c(c1)OCO2 (centres undefined)	-9.8%	5.5%	?	2.6%	25.9µM*	0.0
CC1CCN(S(=O)(=O)N2CCCC(C(=O)NCc3ccccc3Cl)C2)CC1 (centres undefined)	-26.7%	-18.4%	-18.8%	9.1%	-21.0%	-14.6
O=C(CCN1C(=O)S/C(=C\c2ccc(Cl)cc2)C1=O)Nc1ccc(C(=O)O)cc1	-3.8%	3.2%	-1.9%	28.2µM*	-27.3%	-20.1
CCOc1ccc(S(=O)(=O)N2CCCCC2)cc1NC(=O)c1c(CC)noc1C	17.7%	0.7%	-22.7%	.	-23.8%	-16.2
O=[N+]([O-])c1ccc(C(O)CN2CCN(C/C=C/c3ccccc3)CC2)cc1 (centres undefined)	2.0%	-12.3%	?	.	29.1µM*	?
COCCNC(=O)CCCn1c(SCC(=O)c2ccc(Br)cc2)nc2c(sc3ccccc32)c1=O	-1.1%	0.5%	-5.4%	4.6%	-2.5%	.

Source: PubChem
